# In the supplement of paper PMC12645437, “Orthogonal IMiD-Degron Pairs Induce Selective Protein Degradation in Cells” (ACS Chemical Biology, 2025):
# Whole data set: some 8,300 sequences, median “log2 fold change of degron read counts, EGFP-low vs EGFP+ sorted cells (limma voom), compound-induced degradation” near -1.1, cut for the highest 2% near 3.2. Many of the other results were omitted from the sample, so the highest values are more common in it than they were.
# T1: CRBN, Q96SW2
# T1 chain: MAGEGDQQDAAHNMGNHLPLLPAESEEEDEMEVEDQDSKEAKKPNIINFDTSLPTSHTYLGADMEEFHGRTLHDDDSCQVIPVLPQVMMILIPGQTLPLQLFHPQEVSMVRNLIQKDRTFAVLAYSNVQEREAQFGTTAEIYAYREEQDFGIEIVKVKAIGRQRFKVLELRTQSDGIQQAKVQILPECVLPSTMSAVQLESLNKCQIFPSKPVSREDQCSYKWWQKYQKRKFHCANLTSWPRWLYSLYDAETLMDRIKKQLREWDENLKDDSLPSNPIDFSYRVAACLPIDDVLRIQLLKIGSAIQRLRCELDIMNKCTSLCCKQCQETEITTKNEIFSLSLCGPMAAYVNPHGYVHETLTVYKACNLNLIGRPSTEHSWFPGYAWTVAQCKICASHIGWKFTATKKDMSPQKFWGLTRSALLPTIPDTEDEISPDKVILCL
# B1: 46F_47W_49E_50I_52G_53R_54S_55F_67L_, Q9UKT9 (peptide)
# chain: FWCEICGRSFTQKGNLLRHIKL
# B2: 46F_47W_49P_50V_52G_53A_54F_55F_67L_, Q9UKT9 (peptide)
# chain: FWCPVCGAFFTQKGNLLRHIKL
# B3: 46F_47I_49N_50V_52G_53A_54C_55F_67L_, Q9UKT9 (peptide)
# chain: FICNVCGACFTQKGNLLRHIKL
# B4: 46F_47R_49N_50Q_52G_53H_54H_55F_67L_, Q9UKT9 (peptide)
# chain: FRCNQCGHHFTQKGNLLRHIKL
# B5: 46F_47M_49N_50V_52G_53A_54V_55F_67L_, Q9UKT9 (peptide)
# chain: FMCNVCGAVFTQKGNLLRHIKL
# B6: 46F_47C_49E_50V_52G_53A_54W_55F_67L_, Q9UKT9 (peptide)
# chain: FCCEVCGAWFTQKGNLLRHIKL
# B7: 46F_47K_49E_50I_52G_53A_54D_55F_67L_, Q9UKT9 (peptide)
# chain: FKCEICGADFTQKGNLLRHIKL
# B8: 46F_47F_49P_50Q_52G_53A_54H_55F_67L_, Q9UKT9 (peptide)
# chain: FFCPQCGAHFTQKGNLLRHIKL
# B9: 46F_47S_49P_50I_52G_53R_54A_55F_67L_, Q9UKT9 (peptide)
# chain: FSCPICGRAFTQKGNLLRHIKL
# B10: 46F_47D_49P_50I_52G_53A_54Q_55F_67L_, Q9UKT9 (peptide)
# chain: FDCPICGAQFTQKGNLLRHIKL
# B11: 46F_47C_49P_50I_52G_53A_54Q_55F_67L_, Q9UKT9 (peptide)
# chain: FCCPICGAQFTQKGNLLRHIKL
# B12: 46F_47Q_49P_50I_52G_53A_54Q_55F_67L_, Q9UKT9 (peptide)
# chain: FQCPICGAQFTQKGNLLRHIKL
# B13: 46F_47G_49P_50I_52G_53A_54Q_55F_67L_, Q9UKT9 (peptide)
# chain: FGCPICGAQFTQKGNLLRHIKL
# B14: 46F_47H_49P_50I_52G_53A_54Q_55F_67L_, Q9UKT9 (peptide)
# chain: FHCPICGAQFTQKGNLLRHIKL
# B15: 46F_47N_49P_50I_52G_53A_54Q_55F_67L_, Q9UKT9 (peptide)
# chain: FNCPICGAQFTQKGNLLRHIKL
# B16: 46F_47M_49E_50I_52G_53H_54L_55F_67L_, Q9UKT9 (peptide)
# chain: FMCEICGHLFTQKGNLLRHIKL
# B17: 46F_47N_49P_50I_52G_53R_54W_55F_67L_, Q9UKT9 (peptide)
# chain: FNCPICGRWFTQKGNLLRHIKL
# B18: 46F_47T_49S_50V_52G_53H_54F_55F_67L_, Q9UKT9 (peptide)
# chain: FTCSVCGHFFTQKGNLLRHIKL
# Biological target: T1, CRBN, Q96SW2
# Assay: log2 fold change of degron read counts, EGFP-low vs EGFP+ sorted cells (limma voom), compound-induced degradation; higher = more compound-induced degradation of the degron-EGFP fusion; degrons are variants of IKZF1/3 zinc finger 2; compound dose not given here
# Settings: Jurkat, 18 h
# [1] = compound: compound 19 (5-tert-butyl-thalidomide)
# [2] = compound: compound 22 (5-morpholino-thalidomide)
# [3] = compound: compound 33 (diphenyl IMiD analogue)
# 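Further: pooled lentiviral library of zinc finger degron-EGFP fusions in mCherry-positive Jurkat cells, FACS-sorted after compound exposure, with degron abundance counted by next-generation sequencing.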
Sequence,log2 fold change of degron read counts [1],log2 fold change of degron read counts [2],log2 fold change of degron read counts [3],log2 fold change of degron read counts (compound: thalidomide)
B1,0.727,1.06,0.626,-1.3
B2,2.23,2.56,1.97,0.614
B3,-2.35,-0.443,0.594,0.469
B4,-2.62,-2.49,-2.68,-2.74
B5,-2.62,-1.87,0.807,-0.813
B6,-0.654,-0.581,0.156,-0.895
B7,-1.37,-3.36,-2.54,-1.55
B8,0.0594,0.455,0.502,-0.835
B9,-0.662,-1.1,0.646,0.0583
B10,2.24,1.5,1.26,2.56
B11,2.39,2.66,2.87,1.93
B12,0.697,2.72,2.41,3.65
B13,3.58,2.65,1.84,1.37
B14,2.46,2.8,2.49,1.66
B15,2.48,1.86,1.27,1.1
B16,-2.89,-3.26,-2.2,-2.63
B17,-0.803,-0.856,0.232,-0.248
B18,-1.8,-2.26,-2.2,-2.2
